Legend:
Details in all cases: concentration: 1 μM, replicates: in singlicate; n = 1
[1] = system: SGK3
[2] = system: SGK
[3] = system: SIK2
[4] = system: SIK
[5] = system: SLK
[6] = system: T1, SNARK
T1 construct: gene NUAK2

[7] = system: SNRK
[8] = system: SRC
[9] = system: SRMS
[10] = system: SRPK1
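Further: KINOMEscan kinase panel screen.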

SMILES | %Inh [1] [%] | %Inh [2] [%] | %Inh [3] [%] | %Inh [4] [%] | %Inh [5] [%] | %Inh [6] [%] | %Inh [7] [%] | %Inh [8] [%] | %Inh [9] [%] | %Inh [10] [%]
Cc1nccc(-c2c(-c3ccc(F)cc3)ncn2CCCN2CCOCC2)n1.Cl [SB-282975] | 39 | 27 | 0 | 27 | 32 | 42 | 2 | 26 | 0 | 19
Nc1ncnc2occ(-c3ccc4c(c3)CCN4C(=O)Cc3cc(F)ccc3F)c12 [GSK2645446] | 1 | 0 | 0 | 0 | 5 | 7 | 0 | 0 | 0 | 16
Cc1ccc(NC(=O)Nc2ccc(Cl)cc2)cc1-c1ccc(C(=O)Nc2ccncc2)cc1 [GSK1398472] | 13 | 0 | 11 | 20 | 12 | 0 | 0 | 8 | 0 | 0
CC(=O)c1c(C)c2cnc(Nc3ccn(C)n3)nc2n(C2CCCC2)c1=O | 26 | 0 | 0 | 0 | 34 | 6 | 0 | 0 | 0 | 0
COc1ccc(CSc2nnc(-c3ccc4ncsc4c3)o2)cc1C(F)(F)F | 0 | 2 | 0 | 11 | 15 | 0 | 0 | 3 | 0 | 10

— paper PMC5540273 (PLoS ONE, 2017)
